From PubChem BioAssay
Active and inactive are the calls of the source.

Tests used:
[1] = system: Plasmodium falciparum Sir2 (PF13_0152, Sir2A); assay: pfSir2 binders on small-molecule microarrays, primary screen, biochemical, small-molecule microarray, 635 nm fluorescence (AID 1098); conditions: small-molecule microarray binding, fluorescence 635 nm; higher = more signal;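 also: score merges spot fluorescence intensity with its signal-to-noise ratio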
[2] = small-molecule microarray binders of probe aDKK1, primary screen, biochemical, biotinylated probe, 635/667 nm fluorescence (AID 1099); conditions: higher = more signal;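 also: score merges 667nm spot fluorescence with signal to noise across triplicate slides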
[3] = small-molecule microarray binders of probe aCHRDL2, primary screen, biochemical, biotinylated probe, 635/667 nm fluorescence (AID 1100); conditions: higher = more signal
[4] = splicing luciferase reporter signal modulators, primary screen, spliceosome inhibition project, cell-based, HEK293, splice +/- reporter (AID 1101); conditions: luminescence, 24 h, higher = more signal, called active from +8 up or from −8 down;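 also: HEK293 cells carrying a splicing-competent luciferase reporter gene; test concentration not given here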
[5] = target: Fibroblast growth factor 10 (Homo sapiens) (UniProt O15520); assay: FGF10 binders on small-molecule microarrays, primary screen, biochemical, small-molecule microarray, 635 nm fluorescence (AID 1102); conditions: FGF10 binding, fluorescence 635 nm, higher = more signal
[6] = system: glycogen synthase kinase-3 (GSK3A per assay name; protocol says GSK3B); assay: GSK3 binders on small-molecule microarrays, primary screen, biochemical, small-molecule microarray, 635 nm fluorescence, GSK3A (AID 1103); conditions: small-molecule microarray binding, fluorescence 635 nm; higher = more signal; also: the record names both GSK3A and GSK3B
[7] = target: Epidermal growth factor receptor (Homo sapiens) (UniProt P00533); assay: EGFR binders on small-molecule microarrays, primary screen, biochemical, small-molecule microarray, 635 nm fluorescence (AID 1104); conditions: EGFR binding, higher = more signal;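 also: score merges 667 nm emission intensity with spot signal to noise over triplicate slides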
[8] = target: Follistatin-related protein 3 (Homo sapiens) (UniProt O95633); assay: FSTL3 binders on small-molecule microarrays, primary screen, biochemical, small-molecule microarray, 635 nm fluorescence (AID 1105); conditions: FSTL3 binding, higher = more signal;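 also: score merges emission near 667 nm and signal to noise per printed spot across three slides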
[9] = target: Dickkopf-related protein 1 (Homo sapiens) (UniProt O94907); assay: DKK1 binders on small-molecule microarrays, primary screen, biochemical, small-molecule microarray, 635 nm fluorescence scan (AID 1106); conditions: DKK1 binding, higher = more signal;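 also: score merges emission near 667 nm with signal to noise over three replicate slides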
[10] = system: Inhibin beta A chain (activin A); assay: INHBA (activin A) binders on microarrays, primary screen, biochemical, small-molecule microarray, 635 nm fluorescence scan (AID 1107); conditions: small-molecule microarray binding, higher = more signal;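 also: mouse activin A protein probed at 4.33 µg/mL on printed slides; score merges bound-protein fluorescence near 667 nm with spot signal-to-noise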
[11] = system: Human papillomavirus type 1a protein E7 (residues 44-93); assay: HPV1a E7 fragment binders on microarrays, primary screen, biochemical, small-molecule microarray, residues 44-93, 635 nm fluorescence (AID 1108); conditions: small-molecule microarray binding, fluorescence 635 nm; higher = more signal;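 also: E7 fragment applied at 1 µg/mL in TBST for 1 h at 4 C; score combines spot fluorescence with its signal to noise ratio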
[12] = modulators of HCV replicon luciferase signal, primary screen, HCV replication inhibitor project, Huh7 cells, luciferase reporter (AID 1109); conditions: 48 h, higher = more signal;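 also: huh7 hepatoma cells harbouring a luciferase neomycin HCV replicon reporter; luciferase luminescence as measure of HCV replicon replication; test concentration not given here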
[13] = target: Left-right determination factor 2 (Homo sapiens) (UniProt O00292); assay: LEFTY2 binders on small-molecule microarrays, primary screen, biochemical, small-molecule microarray, 635 nm fluorescence scan (AID 1110); conditions: LEFTY2 binding, higher = more signal
[14] = target: Calmodulin-1 (Homo sapiens) (UniProt P0DP23); assay: CALM1 binders on microarrays, EGTA buffer, profiling panel, biochemical, small-molecule microarray, Cy5-labelled CALM1 (AID 1111); conditions: Cy5-CALM1 binding fluorescence, higher = more signal;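 also: labelled calmodulin applied in Tris saline Tween buffer holding calcium plus EGTA and DTT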
[15] = target: Calmodulin-1 (Homo sapiens) (UniProt P0DP23); assay: calcium-bound CALM1 binders on microarrays, profiling panel, artefact control for SMM control-protein annotation, biochemical, small-molecule microarray, Cy5-labelled CALM1, plus calcium (AID 1112); conditions: Cy5-CALM1 binding fluorescence, higher = more signal;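 also: score merges spot fluorescence with signal to noise from triplicate slides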
[16] = small-molecule microarray binders of probe aWnt5a, primary screen, biochemical, biotinylated probe, 635/667 nm fluorescence (AID 1113); conditions: higher = more signal;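 also: score merges 667 nm fluorescence intensity with signal-to-noise per printed feature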
[17] = small-molecule microarray binders of probe aShh, primary screen, biochemical, biotinylated probe, 635/667 nm fluorescence (AID 1114); conditions: higher = more signal;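 also: probe is biotin-labelled aShh protein from a stem cell growth factor screen; measures binding of labelled protein to compounds printed on the slide; score merges feature fluorescence at 667 nm with signal-to-noise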
[18] = small-molecule microarray binders of probe aNog, primary screen, biochemical, biotinylated probe, 635/667 nm fluorescence (AID 1115); conditions: higher = more signal;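 also: probe is biotinylated aNog protein used at 0.15 µg/mL for 1 h at 4 C; z-score combines 667 nm fluorescence of each spot with its signal to noise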
[19] = target: Torsin-1A-interacting protein 1 (Homo sapiens) (UniProt Q5JTV8); assay: LAP1 binders from COS7 cell lysate, primary screen, small-molecule microarray, 635/667 nm fluorescence (AID 1116); conditions: COS7-hLAP1 lysate binding, 635 nm fluorescence, higher = more signal
[20] = target: Alpha-bungarotoxin (Bungarus multicinctus) (UniProt P60615); assay: alpha-bungarotoxin binders on microarray, profiling panel, artefact control for SMM control protein annotation, biochemical, small-molecule microarray, Alexa647 label, 635/667 nm fluorescence (AID 1117); conditions: alpha-BTX-A647 binding fluorescence, higher = more signal
Chain of Alpha-bungarotoxin (Bungarus multicinctus) (P60615 whole entry, looked up): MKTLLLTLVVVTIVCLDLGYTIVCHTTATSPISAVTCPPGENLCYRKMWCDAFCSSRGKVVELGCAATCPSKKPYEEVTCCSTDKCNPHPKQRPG

Chain of Torsin-1A-interacting protein 1 (Homo sapiens) (Q5JTV8 whole entry, looked up): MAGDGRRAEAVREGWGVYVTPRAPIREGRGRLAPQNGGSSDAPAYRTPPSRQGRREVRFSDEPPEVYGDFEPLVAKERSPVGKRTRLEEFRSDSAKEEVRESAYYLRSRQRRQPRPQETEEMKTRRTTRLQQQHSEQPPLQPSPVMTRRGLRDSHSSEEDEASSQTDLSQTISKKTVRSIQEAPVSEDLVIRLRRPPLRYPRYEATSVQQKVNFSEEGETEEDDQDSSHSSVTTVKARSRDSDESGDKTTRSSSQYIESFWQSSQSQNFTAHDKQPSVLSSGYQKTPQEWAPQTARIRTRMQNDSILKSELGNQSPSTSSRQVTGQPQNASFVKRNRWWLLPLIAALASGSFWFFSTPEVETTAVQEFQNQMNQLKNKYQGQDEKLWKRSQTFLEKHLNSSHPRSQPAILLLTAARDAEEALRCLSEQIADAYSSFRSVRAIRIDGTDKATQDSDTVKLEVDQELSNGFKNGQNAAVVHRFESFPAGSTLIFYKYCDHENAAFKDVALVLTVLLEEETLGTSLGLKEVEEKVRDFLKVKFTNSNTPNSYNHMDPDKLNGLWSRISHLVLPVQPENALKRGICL
Chain of Left-right determination factor 2 (Homo sapiens) (O00292 whole entry, looked up): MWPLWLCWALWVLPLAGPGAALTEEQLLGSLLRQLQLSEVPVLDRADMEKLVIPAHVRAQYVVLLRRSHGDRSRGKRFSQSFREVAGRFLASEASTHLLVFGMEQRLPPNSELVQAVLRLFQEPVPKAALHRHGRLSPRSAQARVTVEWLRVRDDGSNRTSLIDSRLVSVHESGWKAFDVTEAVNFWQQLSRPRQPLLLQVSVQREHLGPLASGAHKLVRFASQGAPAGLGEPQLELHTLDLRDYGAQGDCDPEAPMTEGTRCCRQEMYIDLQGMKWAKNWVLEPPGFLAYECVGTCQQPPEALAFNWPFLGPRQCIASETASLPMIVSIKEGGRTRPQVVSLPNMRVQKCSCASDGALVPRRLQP
Chain of Epidermal growth factor receptor (Homo sapiens) (P00533 whole entry, looked up): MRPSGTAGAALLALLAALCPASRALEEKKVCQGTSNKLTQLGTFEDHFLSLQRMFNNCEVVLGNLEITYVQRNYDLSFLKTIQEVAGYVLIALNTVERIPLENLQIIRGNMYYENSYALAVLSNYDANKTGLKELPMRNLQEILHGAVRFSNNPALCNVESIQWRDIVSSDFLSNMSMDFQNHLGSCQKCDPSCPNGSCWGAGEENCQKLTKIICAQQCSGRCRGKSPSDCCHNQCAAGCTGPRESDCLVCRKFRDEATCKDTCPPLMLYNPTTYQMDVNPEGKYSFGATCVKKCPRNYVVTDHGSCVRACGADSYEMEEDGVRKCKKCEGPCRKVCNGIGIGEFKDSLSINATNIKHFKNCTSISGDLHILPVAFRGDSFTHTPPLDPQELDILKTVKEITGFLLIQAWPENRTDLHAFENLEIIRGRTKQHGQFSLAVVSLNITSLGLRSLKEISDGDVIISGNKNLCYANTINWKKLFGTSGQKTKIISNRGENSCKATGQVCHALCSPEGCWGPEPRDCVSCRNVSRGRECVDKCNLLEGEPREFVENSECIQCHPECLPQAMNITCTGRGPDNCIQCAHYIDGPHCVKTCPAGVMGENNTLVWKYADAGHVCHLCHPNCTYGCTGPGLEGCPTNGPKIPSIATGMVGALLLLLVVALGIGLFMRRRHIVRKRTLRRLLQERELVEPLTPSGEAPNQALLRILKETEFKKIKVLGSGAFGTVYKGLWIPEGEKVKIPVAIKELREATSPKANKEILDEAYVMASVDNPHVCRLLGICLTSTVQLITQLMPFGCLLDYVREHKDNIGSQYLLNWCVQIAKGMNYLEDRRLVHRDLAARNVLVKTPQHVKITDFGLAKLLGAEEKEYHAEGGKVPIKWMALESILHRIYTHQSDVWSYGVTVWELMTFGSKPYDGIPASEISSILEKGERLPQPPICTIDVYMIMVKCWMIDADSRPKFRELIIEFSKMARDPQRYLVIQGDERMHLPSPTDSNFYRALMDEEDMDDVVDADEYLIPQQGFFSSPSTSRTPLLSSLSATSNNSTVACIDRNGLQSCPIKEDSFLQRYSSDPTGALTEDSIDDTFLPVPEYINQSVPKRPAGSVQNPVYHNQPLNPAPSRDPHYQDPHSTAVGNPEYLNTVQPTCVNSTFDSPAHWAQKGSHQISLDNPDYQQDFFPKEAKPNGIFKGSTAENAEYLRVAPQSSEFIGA
Chain of Fibroblast growth factor 10 (Homo sapiens) (O15520 whole entry, looked up): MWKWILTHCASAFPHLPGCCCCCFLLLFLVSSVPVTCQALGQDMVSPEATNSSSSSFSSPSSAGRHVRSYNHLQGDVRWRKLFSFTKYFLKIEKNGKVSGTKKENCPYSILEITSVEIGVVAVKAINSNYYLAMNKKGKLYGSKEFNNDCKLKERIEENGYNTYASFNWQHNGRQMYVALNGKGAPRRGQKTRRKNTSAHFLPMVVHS
Chain of Dickkopf-related protein 1 (Homo sapiens) (O94907 whole entry, looked up): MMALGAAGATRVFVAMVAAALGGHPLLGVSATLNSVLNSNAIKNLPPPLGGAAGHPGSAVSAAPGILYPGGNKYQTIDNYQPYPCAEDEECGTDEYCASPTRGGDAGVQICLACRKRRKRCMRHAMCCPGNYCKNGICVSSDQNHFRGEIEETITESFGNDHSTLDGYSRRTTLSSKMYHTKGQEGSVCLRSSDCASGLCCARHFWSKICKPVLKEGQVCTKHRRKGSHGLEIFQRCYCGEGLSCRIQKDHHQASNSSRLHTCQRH
Chain of Follistatin-related protein 3 (Homo sapiens) (O95633 whole entry, looked up): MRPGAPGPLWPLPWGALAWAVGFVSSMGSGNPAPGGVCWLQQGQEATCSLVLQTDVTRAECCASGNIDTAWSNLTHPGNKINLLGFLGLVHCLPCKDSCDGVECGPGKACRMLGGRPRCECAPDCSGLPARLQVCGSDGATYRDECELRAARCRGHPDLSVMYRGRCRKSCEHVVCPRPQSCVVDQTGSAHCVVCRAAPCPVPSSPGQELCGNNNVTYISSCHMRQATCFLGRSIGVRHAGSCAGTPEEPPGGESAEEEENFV

Structure (SMILES) | composite z-score [1] | composite z-score [2] | composite z-score [3] | z-score [4] | composite z-score [5] | composite z-score [6] | composite z-score [7] | composite z-score [8] | composite z-score [9] | composite z-score [10] | composite z-score [11] | z-score [12] | composite z-score [13] | composite z-score [14] | composite z-score [15] | composite z-score [16] | composite z-score [17] | composite z-score [18] | composite z-score [19] | composite z-score [20]
O=C(NN=C1C[C@@H](O)[C@@H](O)[C@@H]2[C@@H]3C(=O)N(C[C@@H]4CCCO4)C(=O)[C@@H]3CC[C@@H]12)OCc1ccccc1 | 0.789 | -0.32 | -0.916 | -1.03 (inactive) | 0.127 | 1.09 | 0.509 | 0.0972 | 0.486 | 0.781 | 0.457 | 0.246 | 0.686 | -0.817 | -1.51 | -0.243 | 0.111 | -0.139 | -0.306 | -0.421
CON=CC[C@@H]1C=C[C@H](OC(C)=O)[C@@H](COC(C)=O)O1 | 0.0728 | -0.146 | -0.0937 | 0.079 (inactive) | 0.277 | 0.184 | 0.393 | 0.727 | 0.531 | 1.68 | -0.0635 | 0.569 | 0.533 | -0.536 | -0.688 | 0.0004 | 0.351 | -0.0281 | 0.292 | 0.479
CC(C)=CCCC(C)=CCON=C1C[C@@H](O)[C@@H](O)[C@@H]2[C@@H]3C(=O)N(c4ccc(F)cc4F)C(=O)[C@@H]3CC[C@H]12 | 0.176 | -0.016 | -0.428 | -0.956 (inactive) | 0.0906 | 0.349 | 0.531 | 1.08 | 0.612 | 0.342 | 1.36 | 0.19 | 0.621 | -0.0184 | -0.778 | -0.124 | 0.0668 | -0.379 | 0.153 | 0.39
CCOC(=O)NN=C1C[C@@H](O)[C@@H](O)[C@@H]2[C@@H]3C(=O)N([C@@H](C)c4ccccc4)C(=O)[C@@H]3CC[C@@H]12 | 0.799 | -0.315 | -0.677 | 1.31 (inactive) | 0.725 | 1.12 | 1.09 | 1.34 | 0.867 | 1.43 | 0.207 | 0.0672 | 0.937 | -0.762 | -2.03 | -0.191 | -0.476 | -0.12 | 1.41 | -0.778
CCOC(=O)[C@H](CC(C)C)NC(=O)CCC1CC(OC(=O)NCCc2ccc(F)cc2)CC2(CCCC(COC(=O)NCC(c3ccccc3)c3ccccc3)O2)O1 (stereo not given in full) | 1.1 | 0.096 | -0.437 | 0.0587 (inactive) | 0.588 | 0.873 | 0.319 | 0.824 | 0.697 | -0.0427 | 0.776 | 0.612 | 0.319 | 0.479 | -0.476 | -0.152 | -0.214 | -0.501 | 0.145 | 0.71
CCCNC(=O)OC[C@H]1O[C@H](CCON=C(C)CCN2CCCc3nc(C)c(C)cc32)C=C[C@@H]1Oc1ccc(OC)cc1 | 0.333 | 0.595 | -0.237 | 0.304 (inactive) | 0.653 | 0.73 | 0.509 | 0.605 | 0.687 | 0.491 | 0.652 | -2.36 | 0.425 | 0.65 | 0.241 | -0.119 | 0.0952 | 0.358 | 0.186 | 0.782
COc1ccc(COC(=O)NN=C2C[C@@H](O)[C@@H](O)[C@@H]3[C@@H]4C(=O)N(c5cccc(Oc6ccccc6)c5)C(=O)[C@@H]4CC[C@@H]23)cc1 | -0.0785 | 0.557 | 1.28 | -0.161 (inactive) | -0.518 | -1.2 | -0.322 | -1.07 | -0.89 | 0.247 | -0.203 | -1.98 | -0.0421 | -0.338 | 0.0996 | -0.0165 | -0.117 | -0.0641 | 0.326 | 0.487
COC(=O)C=CCCc1coc(C=CCNC(=O)OC)n1 | 0.844 | 0.161 | -0.388 | 0.183 (inactive) | 0.789 | 0.643 | 0.867 | 1.07 | 1.16 | 1.3 | 0.565 | -0.632 | 0.827 | -0.316 | -1.53 | -0.0346 | 0.275 | -0.255 | 0.192 | -0.264
O=C1C=C[C@@H](O)[C@@H]2[C@@H]3C(=O)N(C[C@@H]4CCCO4)C(=O)[C@@H]3CC[C@@H]12 | 0.27 | -0.0602 | -0.454 | 0.186 (inactive) | 0.513 | 0.496 | 0.645 | 0.591 | 1.17 | 0.451 | 0.0168 | -0.848 | 0.449 | -0.202 | -0.78 | -0.124 | 0.111 | -0.176 | 0.206 | 0.33
Cc1cc2c(nc1C)CCCCN2CC(C)ON=C[C@@H](C)[C@H](OCc1ccccc1)C(C)C (stereo not given in full) | -0.504 | -0.873 | -0.122 | -0.037 (inactive) | -1.92 | -1.05 | -1.85 | -0.934 | -0.969 | 0.911 | -0.683 | -3.07 | -0.684 | -1.4 | -0.987 | -0.224 | -0.214 | -0.415 | -1.16 | -0.916
O=C1[C@H]2[C@H]3[C@H](O)[C@H](O)CC(=NO[C@@H]4O[C@H](CO)[C@@H](O)[C@H](O)[C@H]4O)[C@H]3CC[C@H]2C(=O)N1c1cccc(Oc2ccccc2)c1 | 0.0739 | -0.187 | -0.478 | 0.0512 (inactive) | 0.73 | 0.67 | 0.508 | 0.598 | 0.71 | -0.204 | 0.583 | -0.243 | 0.723 | -0.0761 | -0.474 | -0.168 | -0.349 | -0.129 | 0.675 | -0.0791
